Compounds with a hit are over-represented: about 20% of the library has one in this group of screens.
Pf growth 96h: P. falciparum growth inhibition at 96 hours | Potency, µM (series often up to 28.7 µM), inactives show at the highest dose activity change, negative = inhibition, most hits filed as inhibitors | 320,000 compounds, 6.9% hits | P. falciparum luciferase reporter growth, 96 h; also: potency is read from the fitted curve at half-maximal effect; % is scaled to controls: 0 for no effect and ±100 for the full control effect
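Erythrocytes infected with luciferase-expressing P. falciparum were dispensed at 2% hematocrit and 0.05% parasitemia (final), then incubated with compounds 96 hours at 37 C in 5% CO2. Luminescence after detection reagent addition reported growth.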
CHX counter: counter-screen for Shiga toxin inhibitors: cycloheximide protein synthesis inhibition | cell reporter, cycloheximide protein synthesis inhibition counterscreen | 300,000 compounds, 12% hits | max response, %; in the data active = max response mostly above about 13%, no sharp cut-off; inactive = mostly below about 14%; also: read at 38.3 µM for the half of the compounds with a filed dose; 0% is about no effect
Pf growth 48h: inhibits P. falciparum growth in the first generation, 48 h; 310,000 compounds, 5.9% hits; Potency, µM (doses to about 28.7 µM), inactives show at the highest dose activity change, negative = inhibition, usual class: inhibitors; P. falciparum luciferase growth in erythrocytes, 48 h; AID 504832; also: potency is read from the fitted curve at half-maximal effect; % is scaled to controls: 0 for no effect and ±100 for the full control effect
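Firefly luciferase activity from engineered P. falciparum reports growth; inhibitors lower the luminescent signal. Cultures contained 2% hematocrit erythrocytes at 0.1% final parasitemia.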
Shiga toxin inh: inhibitors of Shiga toxin in Vero cells; Vero cells, Shiga toxin protein synthesis inhibition reporter; inhibition, % at 38.7 µM; 290,000 compounds, 9.2% hits; in the data active = inhibition mostly above about 28%, no sharp cut-off; inactive = mostly below about 43%; also: 0% is about no effect
HCMV antiviral: blocks human cytomegalovirus replication. 410,000 compounds, 4.5% hits. activity change, negative = inhibition, % at 57.5 µM. HFF cells, HCMV-luciferase reporter, 72 h; hits give low values; in the data active = activity change below about -60%; inconclusive = no clear call, values can overlap the other calls; inactive = above about -39%; also: % is scaled to controls: 0 for no effect and ±100 for the full control effect
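Compounds were evaluated in HFFs infected with an HCMV luciferase reporter virus (MOI 1 PFU/cell). Luciferase in lysates collected 72 h post infection served as the replication measure.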
Starred values were filed as active, the others as inactive; [ ] = dose if it differs, or a comment. Unless noted, calls follow the shape of the dose curve; as a rule, active = well fitted inhibition curve with a large enough effect; inconclusive = small, poorly fitted or top-dose-only effect, or another doubt; inactive = no such curve, though single readings can be large or run the other way.

CC12CC[C@H]3[C@@H](CCC4(O)C[C@H](O)CCC34/C=N/NC(=O)c3ccccc3Cl)C1(O)CCC2C1=CC(=O)OC1 (some centres undefined) was read as Pf growth 96h -22%, CHX counter 1, Pf growth 48h -11%, Shiga toxin inh 2 and HCMV antiviral -32.
`CCN(CC)CCNC(=O)CSc1c2c(nc3cc(Cl)ccc13)CCCC2` gave Pf growth 96h 14%, CHX counter -6, Pf growth 48h inconclusive, Shiga toxin inh -21 and HCMV antiviral -99*.
Cc1ccc(N2C(=O)CS(=O)(=O)C23C(=O)Nc2ccccc23)cc1C (centres undefined) was read as HCMV antiviral 7.
COc1cccc(CNC(=O)CCCn2nc(C)c3sc4ccccc4c3c2=O)c1 was read as HCMV antiviral -1.
Screening CC(=O)N1c2ccccc2C(=O)C1N(C)c1ccc(C)cc1 (centres undefined) returned Pf growth 96h -20%, CHX counter 33*, Pf growth 48h 21%, Shiga toxin inh 45* and HCMV antiviral 85.
`COc1cc(/C=C(/NC(C)=O)C(=O)O)cc(Cl)c1OCc1ccc(Br)cc1` gave Pf growth 96h inconclusive, CHX counter 6, Pf growth 48h inconclusive, Shiga toxin inh 5 and HCMV antiviral 0.
CCOC(=O)CNC(=S)N(CCCN1CCCCCC1)Cc1cccs1 was read as Pf growth 96h -1%, CHX counter 13, Pf growth 48h 5%, Shiga toxin inh 1 and HCMV antiviral -88*.
`N/C(=N\OC(=O)c1cccc(C(F)(F)F)c1)c1cnccn1` gave Pf growth 96h 68%, CHX counter 30*, Pf growth 48h 51%, Shiga toxin inh 59* and HCMV antiviral 37.
Nc1c(C(=O)NC2CCCCC2)nsc1C(=O)OCC(=O)NC1CCCCC1 was read as CHX counter -2, Pf growth 48h 1%, Shiga toxin inh -1 and HCMV antiviral 0.
Screening COc1ccccc1NC(=O)C1=C(C)N(c2ccccc2)C(=S)NC1c1cccc(C(F)(F)F)c1 (centres undefined) returned Pf growth 96h inconclusive, CHX counter 1, Shiga toxin inh 4 and HCMV antiviral -96*.
For CCC(C(=O)Nc1cc(C)ccc1C)n1c(=O)c(C(F)(F)F)nc2ccccc21 (centres undefined) the results were HCMV antiviral -2.
Cc1ccc(C)c(OCc2cc(C(=O)NC3CCN(Cc4ccccc4)CC3)no2)c1 was read as Pf growth 96h inconclusive, CHX counter 29*, Pf growth 48h inconclusive, Shiga toxin inh 23 and HCMV antiviral -85*.
COc1ccc(-c2c(C#N)c(N)nc3c2CCc2ccccc2-3)cc1OC was read as Pf growth 96h 7.4µM*, CHX counter -2, Pf growth 48h 2.3µM*, Shiga toxin inh 1 and HCMV antiviral -26.
`CCOC(=O)c1ccc(CNC(=O)c2cc(COc3ccccc3SC)on2)o1` gave Pf growth 96h 29%, CHX counter 34*, Pf growth 48h 14%, Shiga toxin inh 74* and HCMV antiviral 153.
Screening Cc1ccccc1CNS(=O)(=O)c1csc(C(N)=O)c1 returned Pf growth 96h 6.6µM*, CHX counter 6, Pf growth 48h -27%, Shiga toxin inh -3 and HCMV antiviral 0.
Screening CS(=O)(=O)Nc1ccc(S(=O)(=O)N2CCCC2)cc1 returned Pf growth 96h 5%, CHX counter -3, Pf growth 48h 11%, Shiga toxin inh -3 and HCMV antiviral 25.
Screening O=C(CSc1ncn[nH]1)N1N=C2/C(=C\c3ccco3)CCCC2C1c1ccco1 (centres undefined) returned HCMV antiviral -11.
Cc1cccc2c1-c1sc(C(=O)NCc3ccccc3Cl)cc1CO2 was read as HCMV antiviral -5.
Screening N#Cc1c(/N=C/c2ccc(Br)s2)sc2c1CCC2 returned Pf growth 96h 333%, CHX counter 25, Pf growth 48h 316%, Shiga toxin inh 15* and HCMV antiviral 20.
Screening CC(C)COC(=O)c1ccc2c(c1O)C(=O)c1ccccc1C2=O returned CHX counter 34*, Pf growth 48h -40%, Shiga toxin inh 66* and HCMV antiviral -21.
`CCCC[C@@H]1C=C(C(=O)O)[C@H](c2ccc3c(c2)OCO3)N1S(=O)(=O)c1ccc(C)cc1` gave HCMV antiviral 6.
Screening COC(=O)c1cc(C(=O)c2c(C)cc3ccccn23)cc([N+](=O)[O-])c1 returned Pf growth 96h inconclusive, CHX counter -2, Pf growth 48h 3%, Shiga toxin inh -5 and HCMV antiviral -31.
`Cc1ccc(C(=O)NCCN2C3=NC[C@H](C)N3C[C@H]2Cc2ccc(O)cc2)cc1Br` gave Pf growth 96h 13µM*, CHX counter -1, Pf growth 48h inconclusive, Shiga toxin inh -13 and HCMV antiviral -21.
`CCn1c(SCC(=O)NC(C)C)nnc1-c1cccs1` gave CHX counter 3, Pf growth 48h 8%, Shiga toxin inh 16 and HCMV antiviral 13.
`CCOC(=O)c1cc(S(=O)(=O)N(C)Cc2ccccc2)cn1C` gave Pf growth 96h inconclusive, CHX counter 1, Pf growth 48h 11%, Shiga toxin inh -1 and HCMV antiviral 16.
Screening Cc1ccc(-c2nc(SCC(N)=O)c(C#N)c3c2CCCC3)cc1 returned Pf growth 96h inconclusive, CHX counter -2, Shiga toxin inh -9 and HCMV antiviral inconclusive.
For Cc1cc(C)nc(SCc2ccc([N+](=O)[O-])cc2)n1 the results were Pf growth 96h 26%, CHX counter 0, Pf growth 48h -21%, Shiga toxin inh 9 and HCMV antiviral -16.
Cc1ccc(C)c(S(=O)(=O)Nc2ccc(C(=O)N3CC(C)OC(C)C3)cc2)c1 (centres undefined) was read as Pf growth 96h 11%, Pf growth 48h -18% and HCMV antiviral -6.
COc1ccc(Cn2c(=O)oc3ccc(C)cc32)cc1OC was read as Pf growth 96h -20%, CHX counter 4, Pf growth 48h -8%, Shiga toxin inh 0 and HCMV antiviral -95*.
CCCC(C(=O)NC(C)(C)C)N(C(=O)c1snc(C(N)=O)c1N)c1ccc2c(c1)OCCO2 (centres undefined) was read as Pf growth 96h inconclusive, CHX counter 56*, Pf growth 48h 45%, Shiga toxin inh 114* and HCMV antiviral inconclusive.
Screening O=C(Nc1ccccc1C(=O)N1CCCCC1)c1ccccc1C(F)(F)F returned Pf growth 96h 3%, CHX counter -4, Pf growth 48h inconclusive, Shiga toxin inh -5 and HCMV antiviral -2.
`O=C(NCc1ccc(Cl)cc1)c1ccc2c(Cl)c3c(nc2c1)CCCC3` gave HCMV antiviral -38.
`NC(=O)NC(=O)CC1S/C(=N/N=C/c2ccccc2)NC1=O` (centres undefined) gave Pf growth 96h inconclusive, CHX counter -7, Pf growth 48h -34%[1.15 µM], Shiga toxin inh -4 and HCMV antiviral 2.
Screening C1CCC2(CC1)C1=C(CCCC1)Nc1nnnn12 returned Pf growth 96h -10%, CHX counter -6, Pf growth 48h 1%, Shiga toxin inh -14 and HCMV antiviral -93*.

Bioassay records (PubChem)
